Laboratory results taken from PubChem BioAssay (NCI).
Compounds without any hit were thinned out: in the full panel of roughly 79,000, 15% have a hit. Cut-off read from the data, not from the text of the source: active = growth inhibition above about 70%; inactive = the rest.

Tests used:
[1] = NCI Yeast Anticancer Drug Screen. Data for the rad50 strain (AID 155);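 note: 0% = growth of vehicle-only cultures of the same strain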; conditions: S. cerevisiae rad50 strain growth inhibition; at 50.0 µM; active compounds read high
How it was run: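 Compounds were tested on a yeast strain with an engineered DNA damage repair alteration; the reported value is growth inhibition normalised to vehicle treatment.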

[2] = NCI Yeast Anticancer Drug Screen. Data for the mec2-1 strain (AID 157); conditions: S. cerevisiae mec2-1 strain, at 50.0 µM, active compounds read high
How it was run: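 Cells of the genetically defined mec2-1 yeast strain are incubated with test compound. Inhibition of growth is calculated against vehicle-treated controls.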

[3] = NCI Yeast Anticancer Drug Screen. Data for the sgs1 mgt1 strain (AID 161);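 note: 0% = growth of cultures given vehicle only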; conditions: S. cerevisiae sgs1 mgt1 strain, at 50.0 µM, active compounds read high
How it was run: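 Test agents were incubated with a DNA-repair-mutant yeast strain. Growth was then read and compared against vehicle-treated controls.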

[4] = NCI Yeast Anticancer Drug Screen. Data for the cln2 rad14 strain (AID 165);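 note: 0% = growth equal to vehicle treated cultures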; conditions: S. cerevisiae cln2 rad14 strain, at 50.0 µM, active compounds read high
How it was run: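 The screen exposed genetically defined yeast (cln2 rad14) to test compounds and scored growth inhibition relative to vehicle-treated controls.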

[5] = NCI Yeast Anticancer Drug Screen. Data for the bub3 strain (AID 167); conditions: S. cerevisiae bub3 mutant strain, at 50.0 µM, active compounds read high
How it was run: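 Growth of a checkpoint-deficient yeast mutant is measured after compound exposure. Values represent inhibition relative to vehicle.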

[6] = NCI Yeast Anticancer Drug Screen. Data for the mlh1 rad18 strain (AID 175); conditions: S. cerevisiae mlh1 rad18 strain growth inhibition; at 50.0 µM; active compounds read high
How it was run: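 Compound-treated yeast growth, normalised to vehicle controls. Strain bears defined DNA repair mutations.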

Measured: growth inhibition

O=C(C[N+]12CN3CN(CN(C3)C1)C2)c1cccc2ccccc12
inactive: [1] 11.2% | [2] -11.6% | [3] 9.35% | [4] -3.2% | [5] -4.7% | [6] 14.6%

Cc1ccc(NC(=O)c2cc3cc(N=Nc4ccc(Br)cc4)ccc3oc2=O)cc1
inactive: [1] 16% | [2] 28.1% | [3] 12.4% | [4] 23.1% | [5] 3.05% | [6] 15.8%

COc1ccc(-n2c(=O)c(N=Nc3ccc(Cl)cc3)c(O)n(-c3ccc(I)cc3)c2=S)cc1
inactive: [1] 49.8% | [2] 5.45% | [3] 33.4% | [4] -3.7% | [5] 0.8% | [6] 22.4%

Cn1c(=O)c2ncn(CC(O)COc3ccccc3)c2n(C)c1=O (configuration not stated)
inactive: [1] 2.15% | [2] 3.1% | [3] 11.8% | [4] -2.8% | [5] 25.9% | [6] 16.3%

O=C(Oc1c(OC(=O)c2ccccc2)c2ccccc2c2ccccc12)c1ccccc1
inactive: [1] 3.2% | [2] 9.35% | [3] 7.85% | [4] -1.7% | [5] -1.25% | [6] 20.4%

Nc1nc(N)c2nc(C(=O)O)c(C(=O)O)nc2n1
inactive: [1] -20.6% | [2] -8.2% | [3] -11.5% | [4] -15.8% | [5] -19% | [6] -4.2%

O=C(Nc1ccccc1Cl)OCCOc1ccccc1
inactive: [1] -3.7% | [2] 10.1% | [3] 11.3% | [4] -19.1% | [5] 17.2% | [6] 14.7%

Cc1cc2c(cc1C)NC(=O)CC(=O)N2
inactive: [1] -3.45% | [2] -28.8% | [3] -8.45% | [4] 1.95% | [5] -18.7% | [6] 14.4%

CN1N(c2ccccc2)C(=O)C2=NC=C(C#N)C(=N)C21C (configuration not stated)
inactive: [1] 14.9% | [2] 41% | [3] 24.6% | [4] 15.9% | [5] 19.5% | [6] 42.4%

O=C(OCc1ccccc1CN1CCOCC1)c1cccc(Cl)c1
inactive: [1] 13.8% | [2] -1.55% | [3] 17.3% | [4] -0.05% | [5] -6.25% | [6] 7.35%

O=C(c1ccc(Cl)cc1)c1cccc(Cl)c1
inactive: [1] -6.35% | [2] -16.1% | [3] -3.7% | [4] -1.5% | [5] -10% | [6] 6.3%

CCOC(=O)c1ccccc1OCc1ccccc1
inactive: [1] 13.3% | [2] 15.2% | [3] 5.75% | [4] -5.9% | [5] 51.8% | [6] 14.9%

O=C(Cc1ccccc1)NCc1ccc(Cl)cc1
inactive: [1] 3.75% | [2] 18.2% | [3] 34.1% | [4] -5.7% | [5] 41.1% | [6] 27.4%

CCCCCCn1cnc2c(=O)[nH]c(N)nc21
inactive: [1] -2% | [2] 3.5% | [3] -17.2% | [4] -7.05% | [5] -8.65% | [6] -10.2%

CCOC(=O)Cc1nc2sc(C)c(-c3ccccc3)c2c(=O)[nH]1
inactive: [1] 32.4% | [2] 19.6% | [3] 27.5% | [4] 3.35% | [5] 17.2% | [6] 31.4%

O=C(NCCCl)Nc1[nH]c(=O)ncc1I
inactive: [1] -6.55% | [2] -6.7% | [3] 1.1% | [4] -10.3% | [5] -8.75% | [6] -7.95%

COC/C(=N/Nc1ccc([N+](=O)[O-])cc1[N+](=O)[O-])C(C)(C)C
inactive: [1] -2.8% | [2] 16.4% | [3] 8.6% | [4] -26.3% | [5] -20.9% | [6] -16.8%

S=C(N1CCN(c2ccc(Cl)c(Cl)c2)CC1)N1CCN(c2ccc(Cl)c(Cl)c2)CC1
inactive: [1] 7.8% | [2] 22.2% | [3] 27.9% | [4] 12% | [5] 5.55% | [6] 20.2%

O=C1OC(=O)C2=C1CCC2
inactive: [1] -5% | [2] -14.1% | [3] -20.4% | [4] 13.3% | [5] 3.85% | [6] -12.4%

c1csc(C2N3CCN(CC3)C(c3cccs3)N3CCN2CC3)c1 (configuration not stated)
inactive: [1] -1.6% | [2] -16.7% | [3] 23.8% | [4] 10.1% | [5] -5.25% | [6] 3.1%

CN(C)N=Nc1ccc(C(=O)N/N=C/c2ccc([N+](=O)[O-])cc2)cc1
inactive: [1] -0.95% | [2] 40.5% | [3] 4.75% | [4] -5.75% | [5] 23.9% | [6] 17.9%

c1csc(CNc2cccc3ccccc23)c1
inactive: [1] 54.5% | [2] 25% | [3] 31.6% | [4] -22.1% | [5] 13.6% | [6] 28%

O=C(Nc1ccc([N+](=O)[O-])cc1Cl)c1ccc(C(=O)Nc2ccc([N+](=O)[O-])cc2Cl)cc1
inactive: [1] -6.4% | [2] -1.75% | [3] -1.85% | [4] 31.3% | [5] 1.95% | [6] 0.55%

CC1=NOC(=O)/C1=C/c1ccccc1C
inactive: [1] 51.2% | [2] 2.55% | [3] 27.9% | [4] 8.15% | [5] 17.4% | [6] 36.9%

Cc1cccc(C)c1NC(=O)Nc1cccc(C(F)(F)F)c1
inactive: [1] -16.4% | [2] -29.4% | [3] -14.7% | [4] -22.4% | [5] -8.25% | [6] -17.8%

CN=c1ss/c(=N\C(=S)N(C)C)n1C
inactive: [1] -0.2% | [2] -10.5% | [3] -21.6% | [4] 28% | [5] -11.5% | [6] 6.8%

CCCNc1nnnn1CCC
inactive: [1] 3.15% | [2] 5.05% | [3] -0.4% | [4] 4.25% | [5] 10.9% | [6] -0.05%

NC(=S)SC1=NNC2(C(=O)N1)c1ccccc1-c1ccccc12
inactive: [1] -11.6% | [2] -33.6% | [3] 14.2% | [4] -6.7% | [5] 5.7% | [6] 14.6%

COC(=O)C1CC(=O)N(CCCl)C1 (configuration not stated)
inactive: [1] -5.65% | [2] 5.6% | [3] -23.9% | [4] -18.1% | [5] 11.7% | [6] -10.8%

CCN(CC)CCOC(=O)c1ccc(N)c2ccccc12
inactive: [1] -3.8% | [2] 12.2% | [3] -14.3% | [4] -22.4% | [5] 5.5% | [6] 6.85%

O=C(Cc1cccc2c(=O)cc(-c3ccccc3)oc12)OCCN1CCOCC1
inactive: [1] 18.9% | [2] 31.4% | [3] 0.95% | [4] 7.4% | [5] 26.9% | [6] 29.4%

NC(CC(=O)N/C=N/C(=O)O)C(=O)O (configuration not stated)
inactive: [1] -5.85% | [2] 5.45% | [3] -17.2% | [4] 4.4% | [5] 6.45% | [6] -7.75%

C=CCN1C(=O)/C(=C/c2ccc(OCC(=O)O)cc2)SC1=S
inactive: [1] 5.7% | [2] -11.2% | [3] 0.05% | [4] -46.6% | [5] -1% | [6] -13.8%

Oc1[nH]c2ccccc2c1N=Nc1nc(-c2ccc(Br)cc2)cs1
inactive: [1] -24.9% | [2] -24.8% | [3] -17.4% | [4] -10.2% | [5] 12% | [6] 5.5%

CCCCCCCC(=O)Nc1nnc(SCCCCCCCCCCSc2nnc(NC(=O)CCCCCCC)s2)s1
inactive: [1] -33.5% | [2] -14.9% | [3] -5.55% | [4] -52.3% | [5] -0.5% | [6] -4.45%

Cc1ccsc1S(N)(=O)=O
inactive: [1] -21.1% | [2] -23.1% | [3] -10.6% | [4] -12.2% | [5] 11.4% | [6] -6.75%

O=C(OCCCCNC1CCCCC1)c1ccc([N+](=O)[O-])cc1
inactive: [1] 9.65% | [2] 3% | [3] -7.05% | [4] -7.3% | [5] -13.6% | [6] 5.25%

Cc1ccsc1/C=N/Nc1cnccn1
inactive: [1] 11.1% | [2] 2.6% | [3] 17.3% | [4] 6.15% | [5] 0.4% | [6] 19.9%

O=C(O)C(NCCNC(C(=O)O)c1ccccc1)c1ccccc1 (configuration not stated)
inactive: [1] 24.2% | [2] 6.7% | [3] 19% | [4] 38.6% | [5] 15.2% | [6] 3.4%

C[N+]1(C)C2C=CCC1CSC2 (configuration not stated)
inactive: [1] 4.55% | [2] 0.15% | [3] -3.8% | [4] 3.65% | [5] 2.75% | [6] 12.8%

O=P1(c2ccccc2)OCC2=C(c3ccccc3)CC2=C1c1ccccc1 (configuration not stated)
inactive: [1] 16.1% | [2] 12.2% | [3] 4.7% | [4] 10.1% | [5] -2.05% | [6] 19.9%

Cc1ccc(S(=O)(=O)OC(F)(F)C(F)(F)F)cc1
inactive: [1] 7.8% | [2] 5.05% | [3] 7.95% | [4] -8.15% | [5] -4.05% | [6] 5.5%
